# Sampled rows, rich in hits. Any-hit rate of the full collection: about 4.5%.
# aSyn UTR inh – 5' untranslated region of α-synuclein, MLPCN primary screen | inhibition, % (tested at 7.5 µM) | 300,000 compounds, 0.82% hits | alpha-synuclein 5'UTR reporter, inhibitor activity; in the data active means inhibition above about 60%; inconclusive means no clear call, values can overlap the other calls;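 further: H4 neuroglioblastoma cells stably carrying SNCA 5'UTR luciferase fusion; 0% = DMSO wells and 100% = positive control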
# Mdm2 MdmX PPI – inhibitors of human Mdm2/MdmX interaction. O15151+Q00987. SaOS-2 split-luciferase Mdm2/MdmX complementation, luminescence. inhibition, % at 8 µM. 330,000 compounds, 3% hits;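 active means inhibition of at least 50% at 8 µM in the primary screen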
# Target sequence (O15151 whole entry, looked up): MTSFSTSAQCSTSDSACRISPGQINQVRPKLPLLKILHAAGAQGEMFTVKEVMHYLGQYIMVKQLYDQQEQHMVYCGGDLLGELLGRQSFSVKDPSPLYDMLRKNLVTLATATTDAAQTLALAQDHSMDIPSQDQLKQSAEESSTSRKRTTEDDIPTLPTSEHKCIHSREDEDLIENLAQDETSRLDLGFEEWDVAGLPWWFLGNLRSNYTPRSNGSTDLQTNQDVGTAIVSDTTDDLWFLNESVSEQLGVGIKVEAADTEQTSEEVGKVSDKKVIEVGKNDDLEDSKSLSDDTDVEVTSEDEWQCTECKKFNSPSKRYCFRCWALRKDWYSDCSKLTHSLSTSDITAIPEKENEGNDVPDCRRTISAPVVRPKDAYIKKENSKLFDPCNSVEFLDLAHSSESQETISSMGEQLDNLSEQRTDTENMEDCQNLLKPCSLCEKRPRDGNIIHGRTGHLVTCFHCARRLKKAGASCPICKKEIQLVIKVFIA
# Target sequence (Q00987 whole entry, looked up): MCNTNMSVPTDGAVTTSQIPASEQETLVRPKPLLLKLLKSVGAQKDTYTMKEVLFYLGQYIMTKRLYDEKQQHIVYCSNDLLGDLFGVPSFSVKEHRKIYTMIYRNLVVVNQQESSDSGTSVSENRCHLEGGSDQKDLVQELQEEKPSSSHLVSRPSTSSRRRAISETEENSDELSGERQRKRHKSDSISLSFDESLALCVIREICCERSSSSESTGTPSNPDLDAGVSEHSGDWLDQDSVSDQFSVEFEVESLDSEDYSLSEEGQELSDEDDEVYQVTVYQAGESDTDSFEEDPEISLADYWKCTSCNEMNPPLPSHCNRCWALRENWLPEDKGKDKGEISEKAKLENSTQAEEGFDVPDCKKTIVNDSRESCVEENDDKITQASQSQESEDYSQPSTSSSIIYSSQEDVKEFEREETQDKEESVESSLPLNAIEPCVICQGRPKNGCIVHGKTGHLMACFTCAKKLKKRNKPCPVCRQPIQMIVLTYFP
# 697 NFkB inh – lowers PMA/ionomycin-induced NF-kB signal in 697 B cells; 697 B-cell NF-kB luciferase reporter, 16 h; inhibition, % at 4 µM; 330,000 compounds, 0.33% hits; in the data active means inhibition above about 35%
# CSC inhib – blocks cancer stem cells; cancer stem cell-like cells viability, luminescence; 300,000 compounds, 1.1% hits; inhibition, % at 7.5 µM; in the data active means inhibition above about 75%; inconclusive means no clear call, values can overlap the other calls; tested in HMLE shEcad cells
# Jurkat NFkB inh – lowers PMA/ionomycin-induced NF-kB signal in Jurkat cells; PMA/ionomycin-induced NF-kB luciferase reporter, luminescence; inhibition, % at 4 µM; 330,000 compounds, 0.53% hits; in the data active means inhibition above about 50%
# Gli-Sufu block – Gli-Sufu pathway antagonism. Sufu-KO-LIGHT fibroblasts, Gli luciferase reporter luminescence. inhibition, % at 5 µM. 340,000 compounds, 0.74% hits. AID 588413;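 active means inhibition above about 55%, limit read from the data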;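 further: 0% = DMSO-treated cells and 100% = wells with medium but no cells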
# Mdm2-MdmX conf – human Mdm2/MdmX binding inhibition, confirmed. shares compounds with Mdm2 MdmX PPI. luminescent assay. inhibition, % at 8 µM. 10,000 compounds, 55% hits. AID 489028; in the data active means inhibition above about 40%
# FLuc counter – full-length luciferase inhibition in Mdm2/MdmX counter-screen; inhibition, % at 8 µM; 6,200 compounds, 77% hits; AID 504607; SaOS-2 full-length luciferase counterscreen, luminescence; shares compounds with Mdm2 MdmX PPI;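 active means mean inhibition at 8 µM reaching about 37%, which flags the compound as non-specific, limit read from the data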;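 further: p53-null SaOS-2 cells with luciferase driven by a doxycycline-inducible promoter; compound on cells about two nights before reading with doxycycline added after day one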
# Active calls of the source: *; ? = inconclusive; · = no result shown.
SMILES,aSyn UTR inh,Mdm2 MdmX PPI,697 NFkB inh,CSC inhib,Jurkat NFkB inh,Gli-Sufu block,Mdm2-MdmX conf,others
CC(C(=O)NC1CCCCC1)N1CCN(C)CC1 (centres undefined),2,6,9,11,5,-2,·,
CC1c2ccccc2SC(CCCN(C)C)c2ccccc21 (centres undefined),-8,52*,-12,10,-9,19,3,
O=C1N=C(N2CCCCC2)S/C1=C\c1ccccc1F,-143,-24,-36,0,-38,-60,·,
CC(CCc1ccccc1)NC(=O)COC(=O)c1ccccc1O (centres undefined),-9,-1,19,-3,2,18,·,
CC(C)c1ccc(/C=C/C(=O)Nc2nc3ccc([N+](=O)[O-])cc3s2)cc1,10,56*,5,36,7,-2,16,
O=C(NC1CCCCC1)C(c1cccnc1)N(C(=O)c1ccc(Cl)nc1)C1CCCCC1 (centres undefined),-1,25,11,-4,0,3,·,
Oc1c(N=NC(=S)Nc2ccccc2F)c2ccccc2n1Cc1ccc(Cl)cc1,70*,54*,-13,27,5,7,46*,FLuc counter=68*
COc1ccc(-n2nc3c(N4CCC(C(=O)NCc5cccc(C)c5)CC4)nnc(C)c3c2C)cc1,70*,99*,-38,-15,19,74*,45*,FLuc counter=48*
CC1(C)Cc2c(c(N3CCCC3)nc3sc4c(N5CCNCC5)ncnc4c23)CO1,20,58*,-1,10,17,8,5,
CCOc1ccccc1-n1nnnc1SCC(=O)O,-2,26,5,-8,-6,15,·,
CC(C)(C)c1csc(NNC(=O)c2ccc(Br)cc2)n1,23,64*,-12,61,-17,-18,22,
O=C(Nc1nnc(SCc2ccc(F)cc2)s1)c1cccnc1Cl,5,31,-5,6,6,-8,·,
O=C1NC[C@H](c2ccccc2)OC(=O)[C@@H](Cc2ccc(F)cc2)CC/C=C/C[C@H]1CC(=O)N(CCO)Cc1ccccc1,·,78*,18,31,0,19,50*,FLuc counter=62*
CN(c1ccccc1)S(=O)(=O)c1ccc(C(=O)OCC(=O)N2CCOCC2)cc1,6,2,-16,-10,5,-1,·,
CCN1CCN(c2ccc(S(=O)(=O)N3CCOCC3)cc2NC(=O)/C=C/c2ccc([N+](=O)[O-])cc2)CC1,3,100*,1,·,4,16,48*,FLuc counter=64*
Cc1ccc(C(=O)OCC(=O)NC2CCCCC2)s1,-7,-5,9,9,-31,-2,·,
C=C1C(=O)[C@@]23[C@H](O)C[C@@H]4C(C)(C)CC[C@H](O)[C@]4(C)[C@@H]2C[C@H](O)[C@@H]1[C@H]3O,-6,83*,-80,57,-12,28,15,
CCN(CCNC(=O)C1CCN(Cc2nc(-c3ccc(Cl)cc3)oc2C)CC1)c1ccccc1,2,51*,22,40,11,16,54*,FLuc counter=48*
CN1CC[C@]23c4ccccc4N[C@H]1[C@]21CCN(C)[C@H]3Nc2ccccc21,·,8,18,4,14,2,·,
Clc1ccc(C(Cn2ccnc2)OCc2c(Cl)cccc2Cl)c(Cl)c1 (centres undefined),·,32,9,22,7,8,·,
CCN1C(=O)/C(=C/c2nc3ccccc3c(=O)n2-c2ccccc2)c2ccccc21,-104,83*,-22,22,-9,15,49*,FLuc counter=57*
Cc1cccc(/C=C/c2onc(C)c2S(=O)(=O)N2CCC(C(=O)N3CCCCCC3)CC2)c1,23,21,-51,44,-4,-10,·,
COc1ccc(/C=C2\CCCc3c2nc2ccccc2c3C(=O)OCC(=O)c2c(N)n(C)c(=O)n(C)c2=O)cc1,-23,86*,-35,9,15,·,79*,FLuc counter=44*
O=C1C=C(Nc2cccc3cccnc23)c2ccccc2C1=O,38,63*,-1,58,24,-19,57*,FLuc counter=70*
CCOc1ccc(C2=Nn3c(nnc3-c3ccccc3)SC2)cc1Cl,19,17,-18,11,37,-8,·,
SMILES,aSyn UTR inh,Mdm2 MdmX PPI,697 NFkB inh,CSC inhib,Jurkat NFkB inh,Gli-Sufu block,Mdm2-MdmX conf,others
CSCC[C@H](N)C(=O)N1CCC(C(=O)N[C@H](C(=O)NCc2ccccc2F)C(C)C)CC1,7,13,-2,1,-2,2,·,
CCC(=O)Nc1cc(-c2cc3ccccc3oc2=O)ccc1OC,-98,-14,-75,3,-115,-99,·,
CCOc1cc(C(=O)OCc2ccc([N+](=O)[O-])cc2)ccc1OCC(=O)N1CCOCC1,14,16,16,-2,13,-3,·,
O=C(c1cccc(C(F)(F)F)c1)c1c[nH]c(C(=O)NCCCN2CCOCC2)c1,7,23,7,-22,0,0,·,
C[C@@H]1CC=C[C@H]2[C@H]1C(=O)N(Cc1ccccc1)[C@H]2c1ccc(-c2ccc(F)cc2)cc1F,16,28,-2,39,1,-4,·,
CCOC(=O)C(C(=O)OCC)c1cc(Br)c2noc3c2c1C(=O)c1ccccc1-3,47,100*,-8,117*,10,-8,95*,FLuc counter=1
COc1cccc(C(NC(C)=O)c2ccc3cccnc3c2O)c1 (centres undefined),72*,82*,-21,58,46,69*,80*,FLuc counter=29
O=C(c1cc(COc2ccc(F)cc2Cl)on1)N1CCSCC1,-197,-91,-79,-2,-55,-60,·,
NC(=O)c1ccsc1NC(=O)c1ccc(S(=O)(=O)N2CCCc3ccccc32)cc1,25,59*,-63,48,0,7,1,
Cc1[nH]n(-c2ccccc2)c(=O)c1N=Nc1cccc(Cl)c1,-202,-63,-87,14,-78,-25,·,
Cc1c(C(=O)NCCCN2CCCCC2)oc2ccc3c(c12)C(O)CC1(CCCCC1)O3 (centres undefined),76*,76*,-24,27,-31,26,30,FLuc counter=55*
CC(=O)Nc1nc(-c2ccc3c(c2)CC(C)N3C(=O)C2CC2)c(C)s1 (centres undefined),-295,85*,4,-3,-12,-12,85*,FLuc counter=54*
Cc1ccc(-c2cc(C(=O)N3CCCC3)no2)cc1,?,-8,-143,7,-57,-34,·,
COc1ccc(C(=O)Nc2ccc(N3CCCCCC3)cc2)cc1S(=O)(=O)N1CCOCC1,·,7,-19,15,8,5,·,
CCN(CC)S(=O)(=O)c1cccc(C(=O)/C=C2/N(C)c3ccccc3C2(C)C)c1,5,2,-10,41,-9,48,·,
Cc1cc2oc(=O)cc(C)c2cc1NC(=O)CCl,-49,58*,24,27,2,-4,36,
CCc1cc(=O)oc2c(C)c(OCC(=O)NCC3CCC(C(=O)O)CC3)ccc12 (centres undefined),-34,0,5,-18,-4,-3,·,
COc1cccc(/C=C2/Sc3ccc(C(=O)NCCN4CCCCCC4)cc3NC2=O)c1,45,98*,-5,-16,-19,7,30,
